Screening data (PubChem BioAssay)
This is a sample that favours compounds with a hit; in the whole collection about 28% have one here.
CD11b adhes inh – inhibitors of human CD11b/CD18 binding to fibrinogen | K562 CD11b/CD18 adhesion to fibrinogen, ATPlite luminescence; Mn2+ added to activate the integrin | inhibition, % at 10 µM | 0.54% of 93,000 active | AID 1497;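 active = primary inhibition of 50% or more at 10 µM, then 40% or more on retest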
Target sequence (P05107 whole entry, looked up, other chains not shown): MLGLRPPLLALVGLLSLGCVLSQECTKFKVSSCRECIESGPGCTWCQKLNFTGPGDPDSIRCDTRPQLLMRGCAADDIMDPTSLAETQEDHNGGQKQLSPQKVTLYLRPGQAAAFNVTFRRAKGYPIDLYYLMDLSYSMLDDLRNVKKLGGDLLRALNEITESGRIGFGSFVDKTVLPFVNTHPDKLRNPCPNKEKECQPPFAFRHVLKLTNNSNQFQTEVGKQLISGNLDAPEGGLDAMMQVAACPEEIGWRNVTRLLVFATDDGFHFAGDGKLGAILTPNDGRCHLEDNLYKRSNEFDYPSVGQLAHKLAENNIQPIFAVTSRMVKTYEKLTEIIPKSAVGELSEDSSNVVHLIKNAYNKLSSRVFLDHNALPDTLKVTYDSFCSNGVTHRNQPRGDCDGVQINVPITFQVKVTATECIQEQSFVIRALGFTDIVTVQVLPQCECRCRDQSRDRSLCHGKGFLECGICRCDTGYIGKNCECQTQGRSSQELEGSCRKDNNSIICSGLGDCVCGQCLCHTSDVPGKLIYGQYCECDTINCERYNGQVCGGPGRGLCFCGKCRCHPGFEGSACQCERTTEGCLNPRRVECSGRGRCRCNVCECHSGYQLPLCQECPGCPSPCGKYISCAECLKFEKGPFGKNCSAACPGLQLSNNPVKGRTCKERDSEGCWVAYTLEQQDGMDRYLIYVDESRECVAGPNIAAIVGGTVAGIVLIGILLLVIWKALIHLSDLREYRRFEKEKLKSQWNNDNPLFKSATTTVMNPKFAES
CYP2C9 act – increases human cytochrome P450 2C9 activity; P11712; recombinant CYP2C9, luciferin-H conversion, luminescence; stronger effect = higher value; factor 1 = untreated enzyme, 0 = blocked; activation factor at 5 µM; 1.4% of 96,000 active;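 active = activation factor of 2 or more for CYP2C9 at a 5 µM dose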
CYP2C19 activ – activators of human cytochrome P450 2C19 | AID 1025 | 96,000 tested, under 10 active | activation factor at 5 µM | recombinant CYP2C19, luciferin-H EGE luminescence; stronger effect = higher value; 0 = fully inhibited enzyme, 1 = untreated enzyme;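 active = activation factor of at least 2 at 5 µM in the primary screen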
CYP2C9 inhib – inhibitors of human CYP2C9; P11712; CYP2C9 Supersomes, luciferin-H conversion, luminescence; inhibition, % at 5 µM; 20% of 96,000 active; AID 777;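 active = blocking of liver enzyme CYP2C9 beyond about 50% at 5 µM, limit read from the data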
CYP2C19 inhib – inhibitors of human CYP2C19; CYP2C19 Supersomes, luciferin-H EGE luminescence, 30 min; inhibition, % at 5 µM; 21% of 96,000 active;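 active = CYP2C19 inhibition above a set limit at 5 µM in the primary screen, cut at about 50% in these data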
Mac1 fbg enh – CD11b/CD18-fibrinogen binding enhancement. P05107+P11215. K562 CD11b/CD18 adhesion to fibrinogen, ATPlite luminescence. activation, % at 10 µM. 0.07% of 93,000 active. AID 1499;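 active = 10 µM primary screen giving 50% or more activity, confirmed by 40% or more on retest at that dose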
A number is an active result; – = inactive; · = no result shown.

SMILES	CD11b adhes inh	CYP2C9 act	CYP2C19 activ	CYP2C9 inhib	CYP2C19 inhib	Mac1 fbg enh
Cc1nc2ncnn2c(C)c1Cc1c(Cl)cccc1Cl	–	–	–	–	61.8	–
Cc1ccc(C)c(NC(=O)c2ccccc2O)c1	–	–	–	51	–	–
CC1(c2ccccn2)Nc2ccccc2-c2nc3ccccc3n21 (stereo unspecified)	–	–	–	52	69	–
N=c1sccn1CC(=O)Nc1ccc(Cl)c(S(=O)(=O)N2CCOCC2)c1	–	–	–	–	–	–
CCCN1CN(Cc2ccco2)c2nc3ccccc3n2C1	–	–	–	–	–	–
COC(=O)CCN(c1ccccc1)S(=O)(=O)c1ccc(OC)cc1	–	–	–	–	–	–
Cc1ccc(CC2CC(=O)N(CCc3ccc4c(c3)OCO4)C2=O)cc1 (stereo unspecified)	–	–	–	–	–	–
CC1CCc2nc(NC(=O)CN3CCN(c4ccc(F)cc4)CC3)sc2C1 (stereo unspecified)	–	–	–	–	–	–
Fc1cccc(C2CC(c3cccc(Br)c3)Nc3nnnn32)c1 (stereo unspecified)	–	–	–	94.9	95.2	–
COc1cc(C)nc(Oc2ccc(OCCOc3ccc(C)cc3)nn2)n1	–	–	–	–	–	–
COc1ccc(C2=NN3C(=O)c4c(ccc(OC)c4OC)C3C2)cc1 (stereo unspecified)	–	–	–	–	–	–
Cc1cc(C(=O)CN2CCC(C)CC2)c(C)n1-c1ccc(F)cc1	–	·	·	·	·	–
O=c1c(Cc2ccc(Cl)cc2)c(O)ccn1Cc1cccc(Cl)c1	–	–	–	–	–	–
CCCC(C)NC(=O)c1ccc(OCc2ccc(Cl)cc2)c(OC)c1 (stereo unspecified)	–	·	·	·	·	–
COc1ccc(NC(=O)Cn2c(=O)n(-c3ccc(OC)cc3OC)c(=O)c3c(C)c(C)sc32)cc1	–	·	·	·	·	–
Cn1cccc1Cc1nnc(SCC(=O)NCc2ccco2)n1CCc1ccccc1	–	–	–	–	58	–
CCc1ccc2[nH]c(O)c(N=Nc3nc(-c4ccccc4)cs3)c2c1	·	–	–	–	–	·
CC(CCc1ccccc1)NS(=O)(=O)c1ccccc1 (stereo unspecified)	·	–	–	75	55	·
COc1ccc(C2C(C(N)=O)=C(C)Nc3nc(-c4ccccc4Cl)nn32)c(OC)c1 (stereo unspecified)	–	–	–	–	–	–
Cc1ccc(NC(=O)c2sc(Cl)nc2-c2ccccc2)cc1C	–	–	–	–	–	–
CS(=O)(=O)N(CC(=O)NC1CCCCC1)Cc1ccc(Cl)cc1	–	–	–	–	–	–
CCOC(=O)CSc1ccc(-c2nc3ccccc3[nH]2)cn1	–	–	–	–	–	–
C=CCn1c(-c2ccc(OC)cc2)csc1=Nc1c(C)n(C)n(-c2ccccc2)c1=O	–	–	–	–	–	–
Nn1c(SCC(=O)NC2CCCCC2)nnc1-c1ccccc1	–	–	–	–	–	–
CCOc1ccccc1C(=O)N(CCC(=O)OC)c1ccccn1	–	–	–	–	53	–
SMILES	CD11b adhes inh	CYP2C9 act	CYP2C19 activ	CYP2C9 inhib	CYP2C19 inhib	Mac1 fbg enh
CCN(CC)S(=O)(=O)c1cccc(NC(=O)C(=O)c2c(-c3ccccc3)cc3ccccn23)c1	–	–	–	65	57	–
COC(=O)COc1ccc(S(=O)(=O)N2CCc3ccccc3C2)cc1	–	2	–	–	66.1	–
CSCC[C@H](NC(=O)c1nn(C)c(=O)c2ccccc12)c1nc2ccccc2[nH]1	·	–	–	94	–	·
CCOC(=O)c1sc2ncn(C(CC)C(=O)OC)c(=O)c2c1C (stereo unspecified)	–	–	–	96.0	70.2	–
CC(C)CC(C(=O)Oc1ccc2c3c(c(=O)oc2c1)CCC3)N1C(=O)c2ccccc2C1=O (stereo unspecified)	–	–	–	–	–	–
Cc1nc(SCC#N)c2c(C)c(C)sc2n1	–	–	–	–	–	–
CC1(C)CC(=O)C(CC2=C(O)CC(C)(C)CC2=O)C(=O)C1	–	–	–	–	51	–
N#CC1=C(N)n2c(s/c(=C\c3ccco3)c2=O)=C(C#N)C1c1ccco1 (stereo unspecified)	–	–	–	51	–	–
O=C(Nc1ccccc1C(=O)N1CCCC1)c1cccc(S(=O)(=O)N2CCCCC2)c1	–	–	–	–	–	–
O=S(=O)(c1cc(Cl)ccc1Br)N1CCCCC1	–	3.2	–	–	96.0	–
CC(C)CC(=O)NC(=S)Nc1ccccc1F	–	–	–	–	–	–
CCOC(=O)N1CCN(C(=O)COc2ccc(Br)cc2Cl)CC1	–	–	–	–	86	–
Cc1oc(-c2ccc3c(c2)OCCO3)cc1C(=O)O	–	–	–	72	88	–
CC(C)CC(c1nnnn1C(C)C)N1CCN(c2ccccc2)CC1 (stereo unspecified)	·	–	–	68	–	·
CC1CCN(c2ccc(C(=O)NCc3cccs3)cn2)CC1	–	–	–	–	–	–
O=C(c1ccco1)N1CCN(S(=O)(=O)c2cccc3nsnc23)CC1	–	–	–	–	74.9	–
Cc1cc(NC(=O)CSc2nnc3c(C)cc4cc5c(cc4n23)OCO5)no1	–	–	–	–	–	–
COc1cc(NC(=S)NCc2ccc(S(N)(=O)=O)cc2)c(OC)cc1Cl	–	·	·	·	·	–
COc1ccc(C2CC(c3cccc(C)c3)n3ncnc3N2)cc1 (stereo unspecified)	–	–	–	61.3	95.6	–
C=C(C(=O)c1ccccc1)C(C)C(=C)C(=O)c1ccccc1	–	·	·	·	·	–
C=C(C)C(=O)Nc1ccc(OC(F)(F)C(F)F)c(NC(=O)C(=C)C)c1	–	–	–	–	–	–
Cn1c(NCc2cccs2)nc2ccccc21	–	–	–	–	52.5	–
Nc1cc(Cl)ccc1C(=O)OCC(=O)NC1CCS(=O)(=O)C1 (stereo unspecified)	·	–	–	–	–	·
CCOC(=O)C1CCCN(CCC(C)c2ccccc2)C1 (stereo unspecified)	–	–	–	–	58.5	–
Cc1sc2nc(C3CC3)nc(SCC(=O)N3CCc4ccccc4C3)c2c1C	–	–	–	84.9	64.6	–
CCOC(=O)C1CCN(C(=O)c2cccc(C(=O)N3CCC(C(=O)OCC)CC3)c2)CC1	–	–	–	–	–	–
COC(=O)c1ccccc1S(=O)(=O)N(Cc1ccco1)Cc1cc2cc(OC)ccc2[nH]c1=O	–	–	–	–	68.2	–
C=CCSC1=C(C#N)C2(CCCCC2)C(C#N)C(=O)N1 (stereo unspecified)	–	–	–	83	58	–
CSc1nsc(NC(=O)Cc2ccccc2)n1	–	–	–	–	65	–
Cc1ccc(NC(=O)N(CCCN2CCOCC2)Cc2cccnc2)cc1C	–	–	–	95.9	100.4	–
